# Screening results from PubChem.
# This is a sample that favours compounds with a hit; in the whole collection about 2.2% have one here.
# JMJD2C inh = inhibitors of human GASC-1 (JMJD2C) demethylase; GST-JMJD2C(1-420) H3K9me3 demethylation, DELFIA europium; inhibition, % at 2.35 µM; hit rate 0.069% among 330,000; AID 2099;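 active = more than half of a compound's replicate wells show inhibition beyond 50%, single wells judged on their own value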;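 also: signal counts dimethyl H3K9 product captured on neutravidin plate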
# PHOSPHO1 block = inhibitors of human PHOSPHO1 phosphatase; inhibition, % at 13.3 µM; hit rate 1.1% among 290,000; recombinant PHOSPHO1, absorbance phosphatase assay; AID 1565; Q8TCT1; in the data active = inhibition above about 60%
# HDAC3 inh = blocks human histone deacetylase 3; recombinant HDAC3, fluorogenic peptide/trypsin coupled, fluorescence; inhibition, % at 8.3 µM; hit rate 0.15% among 320,000; in the data active = inhibition above about 26%, passing the limit was not always enough
# Target sequence (O15379 whole entry, looked up): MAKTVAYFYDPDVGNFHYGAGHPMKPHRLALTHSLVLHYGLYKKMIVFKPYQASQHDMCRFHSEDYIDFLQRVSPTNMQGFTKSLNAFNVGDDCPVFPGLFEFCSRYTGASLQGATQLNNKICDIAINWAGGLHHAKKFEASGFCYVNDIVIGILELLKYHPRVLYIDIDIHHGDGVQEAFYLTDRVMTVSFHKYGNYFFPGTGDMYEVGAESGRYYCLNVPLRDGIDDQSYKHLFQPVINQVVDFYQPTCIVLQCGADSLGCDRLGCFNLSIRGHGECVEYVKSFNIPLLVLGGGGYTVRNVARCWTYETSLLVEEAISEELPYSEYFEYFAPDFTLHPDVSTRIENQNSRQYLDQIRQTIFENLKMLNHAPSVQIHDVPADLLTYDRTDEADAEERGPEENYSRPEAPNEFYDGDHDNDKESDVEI
# SUMO Mot1 rescue = inhibitors of SUMOylation pathway: yeast Mot1-301 growth rescue; S. cerevisiae Mot1-301 growth rescue, ATP luminescence, 38.5C; percent above DMSO median, 100 means doubled; growth rescue, % at 18.8 µM; hit rate 1% among 320,000;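 active = every valid replicate shows activation above 250% relative to neutral control wells; inactive = the rest, any valid replicate at or below 250%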
# p-CIP stab down = p/CIP protein destabilization; F442A p/CIP-EGFP cells, EGFP fluorescence, 16 h; decrease of EGFP signal, % at 10 µM; hit rate 0.01% among 290,000;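 active = EGFP signal decrease of at least 30% at 10 µM or well 3 SD below plate mean, unless failing retest; inactive = the rest, including hits failing retest or dose response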
# PvdQ acylase = P. aeruginosa PvdQ acylase inhibition; purified PvdQ acylase, fluorescence plate reader; hit rate 0.063% among 340,000; inhibition, % at 10 µM; in the data active = inhibition above about 30%, passing the limit was not always enough
# A number is an active result; i = inactive; nt = not tested or not shown; + = active, no number.
SMILES,JMJD2C inh,PHOSPHO1 block,HDAC3 inh,SUMO Mot1 rescue,p-CIP stab down,PvdQ acylase
COc1ccc(CC2(CCc3ccncc3)C(=O)NC(=O)NC2=O)c(OC)c1,i,i,i,281,i,i
O=C1NC(=O)N(Cc2ccc(F)cc2)C(=O)/C1=C\C=C\c1ccco1,69,i,i,nt,i,i
O=c1[nH]c(=O)n(CCC2=CCCCC2)c(O)c1/C=N/Nc1cccc2ccccc12,i,i,i,i,i,i
O=c1[nH]c(=S)n(C2CC2)c(O)c1/C=N/Nc1cccc2ccccc12,i,i,i,i,i,i
S=C=Nc1ccccn1,i,61,i,i,i,i
CN1C(=O)C(O)N=C(c2ccccc2)c2ccccc21 (stereo unspecified),i,nt,i,i,i,i
CCOC(=O)C1SC2(C(F)(F)F)CC1(O)c1c(C)cc(C)nc1O2 (stereo unspecified),i,i,44,i,i,i
CCn1c(=O)n(CC)c2cc([N+](=O)[O-])c(N3CCNCC3)cc21,i,i,i,i,i,i
O=C1NC(=O)N(c2ccccc2)C(=O)/C1=C\c1ccc([N+](=O)[O-])o1,i,62,i,i,i,nt
CC(C)(O)C1C2OC(=O)C1C1(O)CC3OC34C(=O)OC2C14C (stereo unspecified),nt,nt,nt,nt,nt,i
C[C@H]1C[C@@H](C)C(=O)[C@@H]([C@H](O)CC2CC(=O)NC(=O)C2)C1,i,i,i,430,i,i
CCOP(=S)(OCC)N1CCOCCOCCN(P(=S)(OCC)OCC)CCOCCOCC1,i,i,i,i,i,i
CCOP(=O)(OCC)/C(C#N)=C/c1ccc(Br)cc1,i,i,i,i,i,i
CC(C)Oc1cccc(NC(=O)c2cccn(Cc3ccc4c(c3)OC(F)(F)O4)c2=O)c1,i,i,34,i,i,i
COc1cc(CC2(CCc3ccncc3)C(=O)NC(=O)NC2=O)cc(OC)c1OC,i,i,i,i,i,i
CCOc1ccccc1N=C1SCCCN1C,i,92,i,i,i,i
CCCCNS(=O)(=O)c1ccc(OCC(=O)N2CCN(Cc3ccc4c(c3)OCO4)CC2)cc1,i,61,i,i,i,i
O=c1[nH]c(=S)n(-c2ccccc2F)c(O)c1C=Nc1ccc(N2CCOCC2)cc1,i,i,i,+,i,i
CN1CCc2cccc(Cl)c2CC1,nt,nt,i,i,nt,i
CC(C)(C)NS(=O)(=O)c1ccc(OCC(=O)N2CCN(Cc3ccccc3)CC2)cc1,i,60,i,i,i,i
CC1(C)C2([N+](=O)[O-])CN3CC1([N+](=O)[O-])CN(C2)C3c1ccccn1 (stereo unspecified),i,i,i,i,i,i
CCCNS(=O)(=O)c1ccc(OCC(=O)N2CCN(Cc3ccccc3)CC2)cc1,i,i,i,i,i,i
CCOP(=O)(Cc1ccccc1)OCC,i,nt,i,i,nt,i
COP(=S)(OC)SCN1C(=O)c2ccccc2C1=O,i,77,nt,i,i,i
O=c1ccc2c(O)c3ccoc3cc2o1,nt,nt,nt,nt,nt,i
SMILES,JMJD2C inh,PHOSPHO1 block,HDAC3 inh,SUMO Mot1 rescue,p-CIP stab down,PvdQ acylase
O=C(c1n[nH]c(=O)c2ccccc12)N1CCC2(CC1)OCCO2,i,i,i,i,i,i
O=C(Nc1cccc(C(F)(F)F)c1)c1cccn(Cc2ccc3c(c2)OC(F)(F)O3)c1=O,i,i,i,i,i,i
CCc1ccc(C(=O)C23CN4CN(CN(C4)C2)C3)cc1,i,i,i,351,i,i
CSC1=NP(=S)(SC)N2CCCC2=C1C#N (stereo unspecified),i,i,i,i,i,i
COc1ccc(C2(C#N)CCN(C)CC2)cc1,i,i,i,i,i,i
COC(=O)CSC1=NP(=S)(SCC(=O)OC)N2CCCC2=C1C#N (stereo unspecified),i,67,i,i,i,i
CC1=NN(c2ccccc2)C(=O)/C1=C/c1c(O)[nH]c(=S)[nH]c1=O,i,86,i,i,i,i
CC[C@@H]1C=CC=CC[C@H](C)[C@@H](O)[C@@H](C)C(=O)[C@H](C)[C@@H](O)[C@H](C)C(=O)[C@H](C)[C@@H](O)[C@H](C)C=CC(=O)O[C@H]2[C@@H](C)[C@@H](CC1)O[C@@]1(CC[C@@H](C)[C@@H](C[C@H](C)O)O1)[C@@H]2C,i,nt,50,i,nt,nt
CN1CCN(c2ccc(C=O)cc2)CC1,59,i,i,i,i,i
COc1cc(/C=N/NP(=S)(c2ccccc2)c2ccccc2)ccc1O,i,i,i,i,i,i
O=C1NC(=S)NC(=O)C12C(c1ccccc1)NC(=S)NC2c1ccccc1 (stereo unspecified),i,i,i,i,i,i
CN1CCN(c2ccc(N)cc2)CC1,i,i,i,i,i,i
Cc1nc2ccsc2c(=O)n1-c1ccccc1Cl,i,nt,i,i,nt,i
CCN1C(=O)C(=C2C=C(C)OC(C)=C2)C(=O)N(CC)C1=S,i,i,i,nt,i,i
Oc1ccc(/C=N/NP(=S)(c2ccccc2)c2ccccc2)cc1,i,83,i,i,i,i
Cc1noc(C)c1C(=O)N1CCC2(CC1)OCCO2,i,i,i,i,i,i
CCOC(=O)C1CCN(C(C)C(=O)c2c(C)[nH]c3cc(C)ccc23)CC1 (stereo unspecified),i,i,i,i,i,i
Cc1cccc(N=Cc2c(O)n(-c3ccccc3C)c(=O)[nH]c2=O)c1,nt,i,i,280,i,i
CCOC(=O)C1=CC(=C2C(=O)N(CC)C(=S)N(CC)C2=O)c2ccccc2O1,53,i,i,i,i,nt
O=C(c1ccc2c3c(cccc13)CC2)C1CCCN(CC2CC2)C1 (stereo unspecified),i,60,i,i,i,i
CCCCn1c(NS(=O)(=O)c2ccccc2)c(C(=O)OCC)c2nc3ccccc3nc21,i,83,i,i,i,i
CCOC(=O)c1c(C)c(P(=S)(N2CCOCC2)N2CCOCC2)n(C)c1C,i,61,i,i,i,i
CN(C)C(=S)SSC(=S)N(C)C,i,i,i,i,i,i
O=C1NC(=S)NC(=O)C12C(c1ccc(F)cc1)NC(=S)NC2c1ccc(F)cc1 (stereo unspecified),i,95,i,i,i,i
OC1/C(=C/c2ccccc2C(F)(F)F)N2CCC1CC2 (stereo unspecified),i,i,i,i,i,i
C=CCn1c(O)c(/C(CC)=N/NC(=S)Nc2ccccc2)c(=O)[nH]c1=O,i,67,i,i,i,i
CCOC(=O)C1CCN(/C=C2\C(=O)NC(=S)N(CC)C2=O)CC1,i,62,i,i,i,i
CC(C)c1onc(C(=O)N2CCC3(CC2)OCCO3)c1[N+](=O)[O-],i,64,i,i,i,i
